Test results as given in PubChem BioAssay AID624389 (National Center for Advancing Translational Sciences (NCATS), 2012).
The source made the active and inactive calls. The call rests on the fitted dose curve; in most records, active means well fitted curve in the direction sought with a large enough effect; inactive means no such curve, though single readings can be large or run the other way.

These compounds were tested against Pyruvate kinase PKM (Homo sapiens) (UniProt P14618) (assay: qHTS for Activators of Human Muscle Isoform 2 Pyruvate Kinase: Extended Characterization Using A Lactate Dehydrogenase (LDH) Assay Probe 2). Settings: purified hPK-M2, LDH-coupled NADH fluorescence kinetic.
Pyruvate kinase PKM (Homo sapiens), sequence (P14618 whole entry, looked up, canonical isoform): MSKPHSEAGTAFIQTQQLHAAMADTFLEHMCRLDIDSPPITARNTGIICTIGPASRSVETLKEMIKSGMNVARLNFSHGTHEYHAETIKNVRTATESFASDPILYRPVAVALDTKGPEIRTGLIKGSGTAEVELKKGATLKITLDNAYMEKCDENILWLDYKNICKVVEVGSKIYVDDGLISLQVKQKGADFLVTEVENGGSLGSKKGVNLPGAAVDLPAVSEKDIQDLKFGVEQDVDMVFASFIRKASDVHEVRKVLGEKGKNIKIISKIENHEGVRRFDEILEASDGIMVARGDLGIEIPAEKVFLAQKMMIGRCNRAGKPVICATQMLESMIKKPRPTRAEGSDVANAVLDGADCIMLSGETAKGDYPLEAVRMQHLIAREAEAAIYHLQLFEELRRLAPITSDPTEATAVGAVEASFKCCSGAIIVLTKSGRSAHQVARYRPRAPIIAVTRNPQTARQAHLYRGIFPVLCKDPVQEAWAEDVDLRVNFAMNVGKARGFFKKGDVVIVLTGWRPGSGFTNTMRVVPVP
From the text: Human pyruvate kinase muscle 2 (hPK-M2)enzyme was supplied as a highly purified (>95% pure) preparation from Harvard Medical School and a secondary assay was used to evaluate compounds. This assay couples the formation of pyruvate from hPK-M2 using lactate dehydrogenase (LDH) and NADH. The depletion of NADH is followed in a fluorescent-based kinetic assay that follows the formation of pyruvate to lactate, as catalyzed LDH (described by Hannaert et al., 2002)1 Pyruvate kinase substrates, PEP and ADP, were present in the assay at 0.1 mM and 4 mM respectively. In this kinetic assay initial rates were determined by following the fluorescence of NADH depletion. NIH Chemical Genomics Center [NCGC] NIH Molecular Libraries Probe Centers Network [MLPCN] MLPCN Grant: MH085679 Assay Submitter (PI): Matthew G. Vander Heiden, Harvard Medical School
Three uL of substrate mix (final concentration, 50 mM Tris-Cl pH 8.0, 200 mM KCl, 15 mM MgCl2, 0.1 mM PEP, 4.0 mM ADP, and 0.2 mM NADH) was dispensed into black-solid 1536 well plates. 23 nL of compounds were delivered by a pin tool and 1 uL of enzyme mix (final concentrations, 10 nM hPK-M2 and 1 uM of LDH) was added. Plates were immediately placed in ViewLux (Perkin Elmer) and NADH fluorescence was determined at 30 second exposure intervals for between 3 and 6 minutes. Data were normalized to the uninhibited and EC100 activation using known activators such as fructose-bis-phosphate.

Potency, active:
Cc1ccc(NS(=O)(=O)c2ccc3c(c2)CCC(=O)N3)cc1C 0.146 µM
COc1cccc(Cn2ncc3c4sc(S(C)=O)cc4n(C)c3c2=O)c1 (stereo not drawn) 0.41 µM
O=S(=O)(c1ccc2c(c1)OCCO2)N1CCN(S(=O)(=O)c2c(F)cccc2F)CC1 0.178 µM
